# Laboratory results as given in PMC9911399, “Two distinct binding modes provide the RNA-binding protein RbFox with extraordinary sequence specificity”.
# Positions count from the first letter of the chain named. Over roughly 16,000 sequences, “ka relative to ugcaugu” has its median near 0.096; the highest 2% begin near 0.35. This excerpt belongs to a sample that is enriched for the highest values.
# T1: RBFOX1 RRM RbFoxmut (Fox-RRM*) (Homo sapiens, UniProt Q9NWB1 109-208, R118D;E147R;N151S;E152T)
# T1 sequence: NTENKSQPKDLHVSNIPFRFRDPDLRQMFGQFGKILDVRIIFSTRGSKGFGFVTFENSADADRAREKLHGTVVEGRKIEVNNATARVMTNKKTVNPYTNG
# B1: AUGUGAG (DNA:RNA)
# RNA: GGGAGACCGGAAUUCAGAUUGUCCAUGUGAGUUAAAUCCCGUCGUAGCCACCA
# DNA 1: CAATCTGAATTCCGGTCTCCC
# DNA 2: TGGTGGCTACGACGGGATT
# B2: GAUAGGC (DNA:RNA)
# RNA: B1 RNA with A25G, U26A, G27U, U28A, A30G, G31C
# DNA 1: CAATCTGAATTCCGGTCTCCC
# DNA 2: TGGTGGCTACGACGGGATT
# B3: AAGUUCU (DNA:RNA)
# RNA: B1 RNA with U26A, G29U, A30C, G31U
# DNA 1: CAATCTGAATTCCGGTCTCCC
# DNA 2: TGGTGGCTACGACGGGATT
# B4: CGUGAUC (DNA:RNA)
# RNA: GGGAGACCGGAAUUCAGAUUGUCCCGUGAUCUUAAAUCCCGUCGUAGCCACCA
# DNA 1: CAATCTGAATTCCGGTCTCCC
# DNA 2: TGGTGGCTACGACGGGATT
# B5: CGUGAUG (DNA:RNA)
# RNA: B4 RNA with C31G
# DNA 1: CAATCTGAATTCCGGTCTCCC
# DNA 2: TGGTGGCTACGACGGGATT
# B6: UGUGAUC (DNA:RNA)
# RNA: B4 RNA with C25U
# DNA 1: CAATCTGAATTCCGGTCTCCC
# DNA 2: TGGTGGCTACGACGGGATT
# B7: UGUGUGA (DNA:RNA)
# RNA: B4 RNA with C25U, A29U, U30G, C31A
# DNA 1: CAATCTGAATTCCGGTCTCCC
# DNA 2: TGGTGGCTACGACGGGATT
# B8: UGAUCUG (DNA:RNA)
# RNA: B1 RNA with A25U, U26G, G27A, G29C, A30U
# DNA 1: CAATCTGAATTCCGGTCTCCC
# DNA 2: TGGTGGCTACGACGGGATT
# B9: UGUGAUG (DNA:RNA)
# RNA: B4 RNA with C25U, C31G
# DNA 1: CAATCTGAATTCCGGTCTCCC
# DNA 2: TGGTGGCTACGACGGGATT
# B10: GCGAGGG (DNA:RNA)
# RNA: B1 RNA with A25G, U26C, U28A, A30G
# DNA 1: CAATCTGAATTCCGGTCTCCC
# DNA 2: TGGTGGCTACGACGGGATT
# B11: GUCAGAC (DNA:RNA)
# RNA: B1 RNA with A25G, G27C, U28A, G31C
# DNA 1: CAATCTGAATTCCGGTCTCCC
# DNA 2: TGGTGGCTACGACGGGATT
# B12: CAAGAAC (DNA:RNA)
# RNA: B4 RNA with G26A, U27A, U30A
# DNA 1: CAATCTGAATTCCGGTCTCCC
# DNA 2: TGGTGGCTACGACGGGATT
# B13: UCGGUAA (DNA:RNA)
# RNA: B1 RNA with A25U, U26C, U28G, G29U, G31A
# DNA 1: CAATCTGAATTCCGGTCTCCC
# DNA 2: TGGTGGCTACGACGGGATT
# B14: CUCCUAG (DNA:RNA)
# RNA: B1 RNA with A25C, G27C, U28C, G29U
# DNA 1: CAATCTGAATTCCGGTCTCCC
# DNA 2: TGGTGGCTACGACGGGATT
# B15: AUUGUGA (DNA:RNA)
# RNA: B1 RNA with G27U, U28G, G29U, A30G, G31A
# DNA 1: CAATCTGAATTCCGGTCTCCC
# DNA 2: TGGTGGCTACGACGGGATT
# B16: GCGUAUC (DNA:RNA)
# RNA: B4 RNA with C25G, G26C, U27G, G28U
# DNA 1: CAATCTGAATTCCGGTCTCCC
# DNA 2: TGGTGGCTACGACGGGATT
# B17: UUGUAUC (DNA:RNA)
# RNA: B1 RNA with A25U, G29A, A30U, G31C
# DNA 1: CAATCTGAATTCCGGTCTCCC
# DNA 2: TGGTGGCTACGACGGGATT
# B18: CCGUAUC (DNA:RNA)
# RNA: B4 RNA with G26C, U27G, G28U
# DNA 1: CAATCTGAATTCCGGTCTCCC
# DNA 2: TGGTGGCTACGACGGGATT
# B19: UAUCUUG (DNA:RNA)
# RNA: B4 RNA with C25U, G26A, G28C, A29U, C31G
# DNA 1: CAATCTGAATTCCGGTCTCCC
# DNA 2: TGGTGGCTACGACGGGATT
# B20: GUGUAUC (DNA:RNA)
# RNA: B1 RNA with A25G, G29A, A30U, G31C
# DNA 1: CAATCTGAATTCCGGTCTCCC
# DNA 2: TGGTGGCTACGACGGGATT
# B21: GUAUCUC (DNA:RNA)
# RNA: B1 RNA with A25G, G27A, G29C, A30U, G31C
# DNA 1: CAATCTGAATTCCGGTCTCCC
# DNA 2: TGGTGGCTACGACGGGATT
# B22: CAAGCAG (DNA:RNA)
# RNA: B1 RNA with A25C, U26A, G27A, U28G, G29C
# DNA 1: CAATCTGAATTCCGGTCTCCC
# DNA 2: TGGTGGCTACGACGGGATT
# B23: CACGUCU (DNA:RNA)
# RNA: B4 RNA with G26A, U27C, A29U, U30C, C31U
# DNA 1: CAATCTGAATTCCGGTCTCCC
# DNA 2: TGGTGGCTACGACGGGATT
# B24: UGGGGGA (DNA:RNA)
# RNA: B1 RNA with A25U, U26G, U28G, A30G, G31A
# DNA 1: CAATCTGAATTCCGGTCTCCC
# DNA 2: TGGTGGCTACGACGGGATT
# B25: UGGGAGA (DNA:RNA)
# RNA: B4 RNA with C25U, U27G, U30G, C31A
# DNA 1: CAATCTGAATTCCGGTCTCCC
# DNA 2: TGGTGGCTACGACGGGATT
# B26: UGGAUUU (DNA:RNA)
# RNA: B4 RNA with C25U, U27G, G28A, A29U, C31U
# DNA 1: CAATCTGAATTCCGGTCTCCC
# DNA 2: TGGTGGCTACGACGGGATT
# B27: CUGGAUG (DNA:RNA)
# RNA: B4 RNA with G26U, U27G, C31G
# DNA 1: CAATCTGAATTCCGGTCTCCC
# DNA 2: TGGTGGCTACGACGGGATT
# B28: UGCGAUC (DNA:RNA)
# RNA: B4 RNA with C25U, U27C
# DNA 1: CAATCTGAATTCCGGTCTCCC
# DNA 2: TGGTGGCTACGACGGGATT
# B29: CCCUGGA (DNA:RNA)
# RNA: B1 RNA with A25C, U26C, G27C, A30G, G31A
# DNA 1: CAATCTGAATTCCGGTCTCCC
# DNA 2: TGGTGGCTACGACGGGATT
# B30: CUGGAGA (DNA:RNA)
# RNA: B4 RNA with G26U, U27G, U30G, C31A
# DNA 1: CAATCTGAATTCCGGTCTCCC
# DNA 2: TGGTGGCTACGACGGGATT
# B31: UGCGCGA (DNA:RNA)
# RNA: B4 RNA with C25U, U27C, A29C, U30G, C31A
# DNA 1: CAATCTGAATTCCGGTCTCCC
# DNA 2: TGGTGGCTACGACGGGATT
# B32: UGGAUGU (DNA:RNA)
# RNA: B1 RNA with A25U, U26G, U28A, G29U, A30G, G31U
# DNA 1: CAATCTGAATTCCGGTCTCCC
# DNA 2: TGGTGGCTACGACGGGATT
# B33: CGGAUGU (DNA:RNA)
# RNA: B4 RNA with U27G, G28A, A29U, U30G, C31U
# DNA 1: CAATCTGAATTCCGGTCTCCC
# DNA 2: TGGTGGCTACGACGGGATT
# B34: UGCGAUG (DNA:RNA)
# RNA: B4 RNA with C25U, U27C, C31G
# DNA 1: CAATCTGAATTCCGGTCTCCC
# DNA 2: TGGTGGCTACGACGGGATT
# B35: UGGGAUG (DNA:RNA)
# RNA: B4 RNA with C25U, U27G, C31G
# DNA 1: CAATCTGAATTCCGGTCTCCC
# DNA 2: TGGTGGCTACGACGGGATT
# Target: T1, RBFOX1 RRM RbFoxmut (Fox-RRM*)
# Experiment: EMSA; HiTS-Eq, 1 nM pool, 10 min; buffer printed only for the single-RNA assays: 10 mM Tris pH 7.5, 150 mM NaCl, 3.4 mM EDTA, 0.001% NP-40, 30 C
# Conditions: tags: His6 N-terminal (pET28a); label: 5' 32P
# Summary of the method: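 Purified RbFox RRM (wild type or mutant) was equilibrated for 10 min in 50 µL with 1 nM of a 5′-radiolabelled pool of RNA with 7 randomized nucleotides, its flanks annealed to DNA oligonucleotides, across increasing protein concentrations. Free RNA was separated by 8% native PAGE, excised, reverse-transcribed, PCR-barcoded and sequenced on an Illumina HiSeq 2500. Relative association constants came from read-count changes of each variant against the control reaction, normalised to the cognate motif.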
row,Binder,binding signal
1,B1,0.17 KA relative to UGCAUGU
2,B2,0.0824 KA relative to UGCAUGU
3,B3,0.0763 KA relative to UGCAUGU
4,B4,0.118 KA relative to UGCAUGU
5,B5,0.268 KA relative to UGCAUGU
6,B6,0.395 KA relative to UGCAUGU
7,B7,0.209 KA relative to UGCAUGU
8,B8,0.0664 KA relative to UGCAUGU
9,B9,1.01 KA relative to UGCAUGU
10,B10,0.0739 KA relative to UGCAUGU
11,B11,0.0721 KA relative to UGCAUGU
12,B12,0.106 KA relative to UGCAUGU
13,B13,0.133 KA relative to UGCAUGU
14,B14,0.0819 KA relative to UGCAUGU
15,B15,0.0934 KA relative to UGCAUGU
16,B16,0.194 KA relative to UGCAUGU
17,B17,0.523 KA relative to UGCAUGU
18,B18,0.163 KA relative to UGCAUGU

row,Binder,binding signal
1,B19,0.0958 KA relative to UGCAUGU
2,B20,0.424 KA relative to UGCAUGU
3,B21,0.0751 KA relative to UGCAUGU
4,B22,0.0856 KA relative to UGCAUGU
5,B23,0.0849 KA relative to UGCAUGU
6,B24,0.102 KA relative to UGCAUGU
7,B25,0.137 KA relative to UGCAUGU
8,B26,0.0654 KA relative to UGCAUGU
9,B27,0.646 KA relative to UGCAUGU
10,B28,0.286 KA relative to UGCAUGU
11,B29,0.0858 KA relative to UGCAUGU
12,B30,0.0675 KA relative to UGCAUGU
13,B31,0.0898 KA relative to UGCAUGU
14,B32,0.756 KA relative to UGCAUGU
15,B33,0.281 KA relative to UGCAUGU
16,B34,0.493 KA relative to UGCAUGU
17,B35,0.691 KA relative to UGCAUGU
